Compound activity deposited in PubChem by National Center for Advancing Translational Sciences (NCATS).
In the library only some 4.6% were active in any assay of this set; here they are far more common.
Epigenetic derep: epigenetic control regulation, reporter derepression; murine LDR cells, GFP reporter derepression, 30 h; 0.2% of 280,000 active; AID 1865; Potency, µM (highest dose often 53.9 µM), most hits filed as activators; active means well fitted activation curve with a large enough effect; further: nearly all actives have a fitted effect of over 60% in size
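Reporter derepression read as number of fluorescent GFP-positive objects, 20-120 um in size, counted by laser-scanning cytometer. Mouse LDR line with an epigenetically silenced CMV-GFP locus; compound incubation 30 h, 37 C.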
D1 potentiator: human D1 dopamine receptor positive modulation. P21728. 0.036% of 360,000 active. HEK293 TREx D1 cells, calcium flux, dopamine EC20 potentiation. potentiation, % at 10 µM; in the data active means potentiation above about 30%
TRHR PAM: allosterically enhances the human TRH receptor | P34981 | TRHR cells, fluo-8 calcium fluorescence, EC20 TRH enhancement | enhancement, % at 2 µM | 0.66% of 360,000 active; in the data active means enhancement above about 30%
Target sequence (P34981 whole entry, looked up): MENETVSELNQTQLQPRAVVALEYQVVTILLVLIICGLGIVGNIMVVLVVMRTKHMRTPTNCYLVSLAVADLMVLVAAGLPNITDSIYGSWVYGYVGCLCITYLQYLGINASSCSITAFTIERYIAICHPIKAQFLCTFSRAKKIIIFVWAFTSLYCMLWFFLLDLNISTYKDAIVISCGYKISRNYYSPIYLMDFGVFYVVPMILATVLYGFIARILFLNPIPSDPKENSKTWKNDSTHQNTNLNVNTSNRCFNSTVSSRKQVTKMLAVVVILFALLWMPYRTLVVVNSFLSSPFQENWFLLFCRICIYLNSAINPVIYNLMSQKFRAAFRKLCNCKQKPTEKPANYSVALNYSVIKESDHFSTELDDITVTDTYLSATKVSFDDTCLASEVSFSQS
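TRHR-expressing cells loaded with fluo-8 calcium dye were read kinetically (ex 480/em 530) during compound addition, then stimulated with an EC20 of TRH (10 nM final). Enhancement of the Gq-mediated intracellular calcium response was scored.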
D1 antagonist: antagonists of human D1 dopamine receptor; 3.2% of 360,000 active; HEK293 TREx D1 cells, calcium flux, dopamine EC80; active compounds read low; P21728; activity change, negative = inhibition, % at 10 µM; in the data active means activity change below about -30%
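Antagonism measured as reduced calcium response to an EC80 dopamine addition following 180 s compound pre-read; cells were inducible HEK293 Trex D1 plated overnight at 30 C, read kinetically at 1 cycle/sec.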
D1 agonist: activates the human D1 dopamine receptor; P21728; HEK293 T-REx D1 cells, calcium flux, agonist mode; activation, % at 2 µM; 1% of 360,000 active
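Inducible HEK293 T-REx D1 cells, force-coupled to calcium signalling, were plated at 4000 cells/well with tetracycline and held overnight at 30 C. After no-wash calcium dye loading, compound-evoked calcium rise over 180 s flagged agonists.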
TRHR ag: agonists of human TRH receptor | P34981 | AID 493084 | TRHR cells, calcium flux fluo-8, FDSS agonist mode | activation, % at 2 µM | 0.18% of 360,000 active
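Read-out: compound-evoked intracellular calcium rise in TRHR cells, fluo-8 dye, kinetic FDSS fluorescence at 1 s/cycle following a 10-cycle baseline. Cells cultured overnight before dye loading (30 min–1.5 h, RT).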
Of the large screens only hits and unclear results are named; the others gave an inactive call. Unless noted, no stated cut-off is given here; in the data, active means activation above about 30%; inactive means the rest.

O=C(NCCC1=CCCCC1)c1ccc2c(=O)n3nc(Nc4ccccc4)sc3nc2c1	none
O=C(CCCCCCCC(=O)c1ccccc1)c1ccccc1	none
CCOC(=O)CC(C(=O)OCC)C1CCCCC1=O (centres undefined)	none (no result: D1 potentiator, TRHR PAM, D1 antagonist, D1 agonist, TRHR ag)
O=C(Cn1c2ccccc2c(=O)c2ccccc21)N/N=C/c1cc([N+](=O)[O-])ccc1N1CCCCCC1	Epigenetic derep 20µM
O=C(COC(=O)c1c2c(nc3ccccc13)/C(=C/c1ccco1)CC2)NC1CCCC1	D1 antagonist -49
CCC(Sc1nc2nccnc2c(=O)n1Cc1ccc(OC)cc1)C(=O)NC1CCCCC1 (centres undefined)	none
COc1cc(CNCCN2CCOCC2)ccc1OCC(=O)NC(C)(C)C	D1 agonist 32.4
Cc1ccc(C)c(N2CCN(C(=O)C3CCN(S(=O)(=O)c4cn(C)cn4)CC3)CC2)c1	none
O=C1C(O)=C(O)C(=O)C(O)=C1O	none (no result: D1 potentiator, TRHR PAM, D1 antagonist, D1 agonist, TRHR ag)
COc1ccc(N2CCN(CCCNC(=O)c3cnn(-c4ccc(F)cc4)c3-n3cccc3)CC2)cc1	D1 agonist 41.4
c1ccc(-c2ccccc2OCCOCCN2CCCCC2)cc1	D1 antagonist -47
O=C(Nc1ncc(Cc2ccccc2)s1)C1CCCO1 (centres undefined)	none
C/C(=N\N=C(N)N)c1ccc(Cl)cc1Cl	D1 antagonist -35.8
Cc1nc2ccc(S(=O)(=O)NCC(=O)N3CCN(c4ccccc4)CC3)cc2s1	D1 antagonist -39.1
N#CC1=C(N)OC2=C(CN(Cc3ccccc3)C/C2=C\c2cccnc2)C1c1cccnc1 (centres undefined)	none
COC(=O)N/N=C/c1cccs1	D1 antagonist -32
COc1ccccc1CNC(=O)C1CCN(S(=O)(=O)c2ccc(-n3cnnn3)cc2)CC1	D1 antagonist -39 (no result: Epigenetic derep)
CN1/C(=C\C=C2/SC(=S)N(CC(=O)O)C2=O)C(C)(C)c2ccccc21	D1 agonist 182, TRHR ag 112
c1cc2c3c(cccc3c1)NC1(CCCCCC1)N2	none
COc1cccc(NC(=S)N(CCC(C)C)C(C)c2ccncc2)c1 (centres undefined)	none (no result: Epigenetic derep)
O=C(Nc1nnc(SCC(=O)N2CCCC2)s1)C1CC(=O)N(c2ccc(F)cc2)C1 (centres undefined)	none (no result: Epigenetic derep)
COc1ccc(-c2noc(CN(C)C3CCOCC3)n2)cc1	TRHR PAM 32
CCC(C)C(NC(=O)OCc1ccccc1)C(=O)NC(Cc1ccc(O)cc1)C(=O)OC (centres undefined)	D1 agonist 62.4
CN(Cc1cc(-c2ccccc2)on1)C(=O)c1cc(COc2c(F)cccc2F)on1	TRHR PAM 34
Cc1ccc(S(=O)(=O)N2CCN(C(=O)COC(=O)CCOc3ccccc3C)CC2)cc1	D1 antagonist -36 (no result: Epigenetic derep)
C=CCNC(=O)c1onc(CSc2ccc(Cl)cc2)c1C(=O)O	none
Cn1c(Cn2c(=O)sc3ccccc32)nnc1SCC(=O)NCc1ccco1	none
Cc1cc2c(c(=O)n1Cc1cccnc1)C(c1ccccc1)C(C#N)=C(N)O2 (centres undefined)	none
Cc1[nH]n(-c2ccc([N+](=O)[O-])cc2)c(=O)c1C=NCCc1c[nH]c2ccccc12	D1 antagonist -36
O=C(Nc1ccc(F)cc1F)N1CCCN(c2ccc(C(F)(F)F)cn2)CC1	none
Cc1ccc(Nc2nc(-c3ccc(F)cc3)cs2)nc1	D1 antagonist -37 (no result: Epigenetic derep)
CCOc1ccc(CN(C)c2ccc(S(=O)(=O)N3CCN(C)CC3)cc2[N+](=O)[O-])cc1OC	D1 antagonist -45 (no result: Epigenetic derep)
CCOC(=O)c1ccccc1NC(=O)CN(c1ccccc1OCC)S(C)(=O)=O	none
Cc1cc(NC(=O)CSCC(=O)Nc2ccccc2OC(F)F)no1	none (no result: Epigenetic derep)
CCOc1ccccc1NS(=O)(=O)c1ccc2c(c1)CC(C)N2C(=O)C1CC1 (centres undefined)	none
Fc1ccccc1Nc1nc2ccccc2n2nnnc12	Epigenetic derep inconclusive
CCCCNC(=O)C1CC(=O)N(C2CCCCC2)C1 (centres undefined)	D1 agonist 31
CCOC(=O)C1=C(O)/C(=C/c2cn(CC(=O)N3CCCC3)c3ccccc23)SC1=Nc1ccccc1	Epigenetic derep inconclusive, D1 agonist 32
CCOC(=O)N1CCN(Cc2nc3cc([N+](=O)[O-])ccc3n2C(C)C)CC1	none
N#CC(C#N)=C(Nc1ccc(F)cc1)SCc1cccc(Br)c1	D1 antagonist -42
C=CCNC(=O)c1onc(CSc2cccc(OC)c2)c1C(=O)NCC=C	D1 antagonist -49.4
COC(=O)/C=c1/s/c(=C(\C#N)C(=O)NCc2ccco2)n(-c2ccccc2)c1=O	D1 antagonist -33.0
Cc1ccc(C2=Nc3ccccc3N(CC(=O)Nc3ccccc3F)C(=O)C2)cc1C	none
CN1C[C@@H]2C(c3ccccc3)C3(c4cccnc4)CC2(C3)[C@H]1c1ccccc1 (some centres undefined)	D1 antagonist -38.6
CCOCCc1nnc(NC(=O)C(=O)c2cc(C)n(-c3ccc(C)c(C)c3)c2C)s1	none
CSc1ccc(CCNC(=O)c2cc3cc(S(=O)(=O)N4CCCCC4)ccc3n2C)cc1	none
CC(=O)c1ccc(S(=O)(=O)N2CCN(C(=O)c3ccc(N)c([N+](=O)[O-])c3)CC2)cc1	none (no result: Epigenetic derep)
Cc1ccc(-c2nnc(Nc3ccc(O)cc3)c3ccccc23)cc1S(=O)(=O)NCC1CCCO1 (centres undefined)	none
CCOc1ccccc1-n1nnnc1SCc1nc2ccccc2s1	D1 antagonist -31
O=C1NC(=S)S/C1=C/c1ccc(N2CCOCC2)o1	none
COc1ccnc(N2CCN(c3ccc(Cl)cc3)CC2)c1C#N	D1 antagonist -31
N#Cc1cc(S(=O)(=O)c2ccc(Cl)cc2)c(N)[nH]c1=O	D1 antagonist -45.2
O=C(Cc1ccc(NC(=O)N2CCSc3ncccc32)cc1)NCc1ccccc1	none
c1ccc(COc2ccc(OCCCNC3CCCC3)cc2)cc1	D1 agonist 35
CCC1CCCCN1CC(C)(C)NS(=O)(=O)c1ccccc1 (centres undefined)	D1 antagonist -44
CC(=O)Nc1ccc(SC[C@H](Cc2ccccc2)N2CC[C@@H](O)CCC2=O)cc1	none (no result: Epigenetic derep)
O=c1cc(N2CCN(c3ccc(F)cc3)CC2)[nH]c(=O)n1-c1ccc(Br)cc1	D1 antagonist -40
O=C(COc1ccc(Cl)cc1)Nc1ncc([N+](=O)[O-])s1	D1 antagonist -32
O=c1[nH]c(SCCOc2ccccc2F)nc2ccccc12	none
